Assay outcomes (PubChem)
A selection: hits, their analogues and other compounds. The true share with any hit is near 1.2%.
PI5P4Ka inh: qHTS for Inhibitors of phosphatidylinositol 5-phosphate 4-kinase (PI5P4K); PI5P4Kalpha enzyme, ADP-Glo luminescence, 60 min; active compounds read low; max response, %; hit rate 1.2% among 330,000; active = max response of -50% or lower; inconclusive = between -30% and -50%; inactive = -30% or higher; note: value at the top dose of about 77 µM
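Luminescence from ADP-Glo served as readout of PI5P4Kalpha activity in a qHTS format. Reaction: enzyme, substrate, compound, ATP at 5 microM final, 60 min at RT.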
Pin1 inh: qHTS Assay to Find Inhibitors of Pin1; Peptidyl-prolyl cis-trans isomerase NIMA-interacting 1 (Homo sapiens), Q13526; AID 504891, 2011; hit rate 0.009% among 390,000; Pin1 FP peptide displacement, HiFluor488, 10 min; Potency, µM (top dose mostly 115 µM), without a hit: top-dose activity, negative = inhibition, actives largely listed as inhibitors; active = well fitted inhibition curve with a large enough effect in the polarisation, with a control signal flat, not every such curve was filed as active; inconclusive = small, poorly fitted or top-dose-only effect, or effect the other way, or a change in a side signal; inactive = no such curve, though single readings can be large or run the other way; the % refers to the polarisation; note: potency is the fitted concentration of half-maximal effect
RGS12 GoLoco inh: qHTS Assay for Inhibitors of RGS12 GoLoco Motif Activity (Red Fluorophore); Guanine nucleotide-binding protein G(i) subunit alpha-1 (Homo sapiens), P63096; hit rate 0.44% among 230,000; Potency, µM (titrated, usually from 61.6 µM), for the others: at the highest dose activity, negative = inhibition, most hits filed as inhibitors; Gai1:RGS12 GoLoco peptide FP, rhodamine, 10 min; active = well fitted inhibition curve with a large enough effect, not every such curve was filed as active; inactive = no such curve, though single readings can be large or run the other way; note: potency is the fitted concentration of half-maximal effect; nearly all actives have a fitted effect of over 30% in size
GCN5L2 inh: qHTS Assay for Inhibitors of GCN5L2; hit rate 0.21% among 390,000; Potency, µM (series often up to 58.9 µM), for inactives: top-dose activity change, negative = inhibition, most hits filed as inhibitors; Histone acetyltransferase KAT2A (Homo sapiens), Q92830; GCN5L2 HAT assay, ThioGlo1 CoA-SH fluorescence; note: potency is the fitted concentration of half-maximal effect
Target sequence (Q92830 whole entry, looked up): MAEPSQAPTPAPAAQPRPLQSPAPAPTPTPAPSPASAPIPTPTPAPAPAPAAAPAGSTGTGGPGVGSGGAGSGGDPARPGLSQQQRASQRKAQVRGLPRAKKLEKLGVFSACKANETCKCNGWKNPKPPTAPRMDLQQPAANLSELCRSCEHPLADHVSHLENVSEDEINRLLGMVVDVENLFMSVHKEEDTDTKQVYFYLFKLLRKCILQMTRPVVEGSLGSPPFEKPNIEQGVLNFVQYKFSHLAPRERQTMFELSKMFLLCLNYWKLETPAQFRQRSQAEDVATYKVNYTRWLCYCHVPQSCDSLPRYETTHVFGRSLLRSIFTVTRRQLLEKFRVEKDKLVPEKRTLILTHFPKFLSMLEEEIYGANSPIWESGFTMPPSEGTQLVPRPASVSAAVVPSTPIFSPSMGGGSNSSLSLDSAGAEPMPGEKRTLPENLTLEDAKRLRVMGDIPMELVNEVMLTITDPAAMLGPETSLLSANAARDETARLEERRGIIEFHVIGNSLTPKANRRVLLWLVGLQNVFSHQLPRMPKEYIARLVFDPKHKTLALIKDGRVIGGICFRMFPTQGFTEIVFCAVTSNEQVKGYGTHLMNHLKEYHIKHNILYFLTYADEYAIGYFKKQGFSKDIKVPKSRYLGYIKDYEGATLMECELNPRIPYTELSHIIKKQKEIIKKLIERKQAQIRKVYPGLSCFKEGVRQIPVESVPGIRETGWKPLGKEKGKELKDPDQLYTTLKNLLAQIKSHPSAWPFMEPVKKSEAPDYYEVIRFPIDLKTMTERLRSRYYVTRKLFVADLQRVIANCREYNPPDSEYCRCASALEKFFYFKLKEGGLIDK
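ThioGlo1-coupled HAT assay: 20nM GCN5L2, 70uM acetyl-CoA, 75uM H3(1-25) peptide, pH 7.5. Fluorescence read at 340/540nm at start and after 20 min at room temperature.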
PGK inhibitor: qHTS Assay to Find Inhibitors of Phosphoglycerate Kinase; Phosphoglycerate kinase, glycosomal (Trypanosoma brucei brucei), P07378; PGK/GAPDH coupled, Kinase-Glo luminescence, 60 min; Potency, µM (highest dose often 57.5 µM), for inactives: top-dose activity change, negative = inhibition, hits mostly inhibitors; hit rate 0.043% among 380,000; AID 602233, 2012; note: potency is the fitted concentration of half-maximal effect; nearly all actives have a fitted effect of over 60% in size
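Luminescent ATP detection (Kinase-Glo Plus) follows a 60-minute room-temperature incubation, with wells lacking PGK as controls. Buffer: 100 mM TEA (pH 7.6), 5 mM MgCl2, 0.01% Tween-20. Coupling enzyme GAPDH (100 nM final) supplies unstable 1,3-BPG in-well.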
PI4K2A block: qHTS for small molecular inhibitors of PI4K2A; purified PI4K2A, ADP-Glo luminescence, 1 h; active compounds read low; activity change, negative = inhibition, % at 76.9 µM; hit rate 0.13% among 420,000; Phosphatidylinositol 4-kinase type 2-alpha (Homo sapiens), Q9BTU6; in the data active = activity change below about -50%; inconclusive = mostly about -30% to -49%;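 note: -100% = wells without enzyme as full effect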
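In this quantitative HTS, ADP production by PI4K2A was quantified luminescently after 1 h at ambient temperature; 100 microM adenosine served as plate-quality control.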
* = called active by the depositor; i = inactive; ? = inconclusive; / = no result shown; ! = not active in a repeat. Unless noted, calls come from the whole dose curve; as a rule, active = well fitted curve in the direction sought with a large enough effect; inconclusive = small, poorly fitted or top-dose-only effect, or another doubt; inactive = no such curve, though single readings can be large; an effect the other way counts as inactive or inconclusive. Unless noted, % is set by controls: 0 for no effect and ±100 for the full control effect.

SMILES | PI5P4Ka inh | Pin1 inh | RGS12 GoLoco inh | GCN5L2 inh | PGK inhibitor | PI4K2A block
Cc1ccnc(SCC(=O)c2cccc([N+](=O)[O-])c2)n1 | -6 | 7% | 3% | 27% | 1% | -4
Cc1cc(N2C(=O)C(O)=C(C(=O)c3cc4ccccc4o3)C2c2ccc(Cl)cc2)no1 (stereo unspecified) | -72* | 0% | / | ? | i | 1
COC(=O)CN=Cc1c(C)[nH]n(-c2ccccc2)c1=O | 1 | -1% | 1% | 0% | -1% | 3
CCCCc1cc(-c2n[nH]c(=S)o2)c2ccccc2n1 | -56* | -2% | / | 20% | -5% | 11
O=C(O)c1ccc(-c2ccc(/C=N/Nc3ccc([N+](=O)[O-])cc3)o2)cc1 | -55* | ? | 89% | -25% | -6% | -1
C=CCn1c(SCC(=O)Nc2ccc(C(=O)O)cc2)nc2sc(C)c(C)c2c1=O | -60* | 3% | / | -14% | -1% | 0
N#CC1=C(N)Oc2n[nH]c(-c3cccs3)c2C1c1cccnc1 (stereo unspecified) | -50* | 4% | 2% | 1% | -5% | -3
Cc1ccc2nc(NC(=O)c3ccc(N4C(=O)CCC4=O)cc3)sc2c1 | -54* | 0% | 42% | -6% | -6% | -7
Nc1cccnc1Sc1cccc(Cl)c1 | -16 | ? | -9% | -6% | -2% | -69*
CCOC(=O)N1CCc2c(sc(NC(=O)c3ccc(S(=O)(=O)N4CCCC4)cc3)c2C#N)C1 | -82* | ? | 137% | -6% | -2% | 4
C[C@H]1CCCCO[C@H](CN(C)Cc2ccccc2)[C@@H](C)CN([C@@H](C)CO)C(=O)c2cc(NC(=O)CCC(F)(F)F)ccc2O1 | -4 | / | / | / | -1% | -3
Oc1cccc(-c2nc3ncccn3c2Nc2cccc(C(F)(F)F)c2)c1 | / | -3% | / | -12% | -18% | 2
CCOC(=O)c1cnc2cc(-c3ccc(Cl)cc3)nn2c1-c1ccccc1 | / | -4% | / | -15% | -7% | 1
NNc1nc2sc3c(c2c(=O)n1Cc1ccccc1)CCC3 | -74* | 25% | 45% | -13% | 2% | -7
Cc1cc(NC(=O)c2ccc(C#N)cc2)n(-c2ccccc2)n1 | -3 | -12% | / | -9% | 0% | -2
O=C(Nc1ccc(N2CCCCCC2)cc1)c1ccccc1Cl | 4 | 1% | -28% | -8% | -6% | 3
COC(=O)C1=C(C)C(c2ccc(OC)cc2)NC(=S)N1 (stereo unspecified) | 0 | 0% | -6% | -25% | -8% | 4
CNc1nc(-c2ccccc2)[n+](-c2ccc(C)cc2)s1 | -99* | 0% | / | 7.9µM* | i | -4
COc1cc(Br)c(C(=O)c2nccc3cc(OC)c(OC)cc23)cc1OC | -7 | 0% | / | -22% | -4% | -52*
Cc1ccc(N=Nc2[nH]c3ccccc3c2O)cc1 | 0 | ? | 13µM* | -18% | 3% | 0
CN=c1scc(-c2ccccc2F)n1/N=C/c1ccc(O)c(O)c1O | -54* | ? | 42% | ? | ? | -29
COCCCNC(=O)CSc1ccsc1[N+](=O)[O-] | -20 | ? | 7% | 6% | 4% | 3
C/C=C\C=C/C(=O)Nc1cccc(C2=NOC3(C2)C[C@H](C(N)=O)N(C(=O)Cc2ccc([N+](=O)[O-])cc2)C3)c1 (stereo partly specified) | -57* | ? | -26% | 0% | i | -26
Nc1c(/C=C2\C=Nc3ccccc32)c(=O)nc2sc(CC(=O)N3CCOCC3)nn12 | -53* | -4% | / | -15% | 8% | -2
COC(=O)c1cc2c(-c3ccccc3)c(C)c3ccccn3c-2c1C(=O)OC | 1 | ? | 37% | -4% | -2% | 1
SMILES | PI5P4Ka inh | Pin1 inh | RGS12 GoLoco inh | GCN5L2 inh | PGK inhibitor | PI4K2A block
COC/C=C/C1=CC2=CC(=O)C(C)(OC(=O)C3CCCC3)C(=O)C2=CO1 (stereo unspecified) | -65* | ? | 16% | 14% | -18% | -27
O=C(O)c1cccc(-n2cccc2/C=C/[N+](=O)[O-])c1 | -88* | ? | -17% | -26% | ? | -25
COC(=O)c1c(N)sc2c1CCN(c1ncc(C(F)(F)F)cc1Cl)C2 | -3 | 9% | 52% | -4% | -1% | 7
COc1cccc(/C=N/Nc2snc(SC)c2C#N)c1 | -1 | 1% | 10% | -16% | -10% | -6
C=CC(=O)Nc1cccc(N(C)c2ccnc(Nc3ccc(N4CCN(C)CC4)cc3)n2)c1 | -65* | ? | / | / | 11% | -4
CCOC(=O)c1ccc(N2C(=O)CC(C(=O)OC)=C2C)cc1 | -6 | -5% | 5% | 0% | 9% | 13
Cc1c(C(=O)N2CCN(c3ccccc3)CC2)oc2c1C(=O)CC(C)(C)C2 | -1 | 0% | / | -13% | -2% | 1
COc1ncc2nc(-c3cccs3)c(=O)n(-c3ccccc3)c2n1 | / | / | 42% | 40µM* | / | /
COCCC(=O)Nc1c(-c2ccccc2)c2cc(Br)ccc2[nH]c1=O | -2 | -13% | / | ? | 3% | -7
O=C(CSc1n[nH]c(-c2ccccc2)n1)NC(=O)NCc1ccco1 | -55* | ? | 11% | -9% | -8% | -11
O=[N+]([O-])c1cc(F)c(N2CCCCC2)cc1N1CCOCC1 | / | 1% | / | -12% | 2% | 1
COc1cccc(C(=O)NCCS(=O)(=O)N2CCC3(CC2)OCCO3)c1 | -1 | -1% | / | -4% | -2% | 3
N[C@@H](CSS(=O)(=O)O)C(=O)O | / | / | 3% | 35µM*! | / | /
O=C1NC(=S)SC1=Cc1cc(Br)ccc1O | -77* | 13% | / | / | -1% | -4
COc1cccc(-c2nn3c(=O)cc(CN4CCN(C(=O)/C=C/c5ccccc5)CC4)nc3s2)c1 | / | ? | / | -19% | -1% | 0
CCOC(=O)C1CCCN(C2=NC(=O)/C(=C/c3ccc(OC)cc3OC)S2)C1 (stereo unspecified) | -79* | -1% | / | -1% | i | -2
